# Assay outcomes as filed in PubChem BioAssay.
# Most compounds without a hit are left out; they make up all but 3% or so of the library.
# ABHD5 PLIN5 PPI: ABHD5-PLIN5 interaction inhibitors, primary screen, cell lysate, split luciferase complementation, luminescence | Split G. princeps luciferase complementation, 4 h | inhibition, % at 4 µM | actives 0.78% (n = 360,000) | AID 602281, 2012;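 active = inhibition above the mean inhibition across every tested compound plus 3 SD, cut at about 22% in these data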
# Target sequence (Q00G26 whole entry, looked up): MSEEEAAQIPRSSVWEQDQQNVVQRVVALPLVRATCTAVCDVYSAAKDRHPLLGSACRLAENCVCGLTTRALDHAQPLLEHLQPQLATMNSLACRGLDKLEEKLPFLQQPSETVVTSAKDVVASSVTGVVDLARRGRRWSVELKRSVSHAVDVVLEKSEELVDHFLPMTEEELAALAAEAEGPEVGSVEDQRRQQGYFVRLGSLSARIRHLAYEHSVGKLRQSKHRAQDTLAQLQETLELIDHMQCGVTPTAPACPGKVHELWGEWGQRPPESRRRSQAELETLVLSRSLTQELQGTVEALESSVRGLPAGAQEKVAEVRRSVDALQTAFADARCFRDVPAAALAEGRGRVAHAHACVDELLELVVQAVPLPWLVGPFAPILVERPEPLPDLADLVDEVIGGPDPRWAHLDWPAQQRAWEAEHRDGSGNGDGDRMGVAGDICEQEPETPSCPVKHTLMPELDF
# Target sequence (Q8WTS1 whole entry, looked up): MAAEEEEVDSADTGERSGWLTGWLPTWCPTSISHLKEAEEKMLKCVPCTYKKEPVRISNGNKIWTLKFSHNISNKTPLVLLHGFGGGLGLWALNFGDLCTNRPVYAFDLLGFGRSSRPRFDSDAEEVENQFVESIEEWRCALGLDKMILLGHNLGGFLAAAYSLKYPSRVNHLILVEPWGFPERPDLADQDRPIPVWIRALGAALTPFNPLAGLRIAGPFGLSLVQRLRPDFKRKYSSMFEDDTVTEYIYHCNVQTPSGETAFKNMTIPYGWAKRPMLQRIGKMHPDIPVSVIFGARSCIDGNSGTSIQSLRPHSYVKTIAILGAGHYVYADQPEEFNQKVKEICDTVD
# EWS-Fli inh: EWS/Fli-driven NR0B1 reporter inhibitors, primary screen, A673 cells, NR0B1 luciferase, luminescence, MLPCN library | viability-normalised | inhibition, % at 12.6 µM | actives 0.67% (n = 350,000);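 active = mean inhibition of at least 50% after viability correction, with every replicate also passing that limit; inconclusive = mean reaches 50% but only one of two replicates passes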;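 note: firefly luciferase signal divided by Alamar Blue viability fluorescence both relative to DMSO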
# Peg3 prom inh: Peg3 promoter-driven luciferase inhibitors, primary screen, cell-based, HeLa, luciferase luminescence. HeLa PEG-Prom luciferase reporter, overnight. inhibition, % at 20 µM. actives 1.7% (n = 360,000). AID 588405, 2011;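 active = inhibition of at least 50% at 20 µM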
# Shn3 3UTR inh: reduction of Shn3 3'UTR firefly luciferase signal, primary screen, Schnurri-3 inhibitor project, cell-based, Clone20 osteoblasts, set 2 | Clone20 osteoblast Shn3 3'UTR firefly luciferase, 24 h | inhibition, % at 12.5 µM | AID 588674, 2011 | actives 0.52% (n = 360,000);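 active = mean inhibition of at least 75% with every replicate also reaching 75%; inconclusive = mean inhibition at least 75% but some replicate below; inactive = mean inhibition below 75%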
# MITF TRPM1 inh: inhibitors of MITF-dependent TRPM1 promoter reporter, primary screen, cell-based, SK-MEL-5, single point, luciferase; SK-MEL-5 TRPM1 promoter luciferase, 24 h; inhibition, % at 12.5 µM; actives 0.83% (n = 330,000); AID 488899, 2010;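 active = mean inhibition across replicates of 60% or more, whatever share of single replicates reaches that level; inconclusive = some that reach 60%, reason not given; inactive = mean inhibition across replicates below 60%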
# PAX8 reporter: inhibitors of PAX8-driven TPO luciferase reporter, primary screen, RMG-I cells, single concentration | SteadyGlo, 24 h | inhibition, % at 12.6 µM | actives 1.2% (n = 360,000) | AID 652154, 2013;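 active = mean replicate inhibition at least 60% with every replicate also reaching 60%; inconclusive = only one of the two criteria is met; inactive = mean below 60% and not all replicates reaching 60%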;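 note: luciferase light reporting Pax8 driven TPO promoter activity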
# Hits are given with their value; – = inactive; ? = inconclusive; · = no result shown; ! = not active in a repeat.
SMILES,ABHD5 PLIN5 PPI,EWS-Fli inh,Peg3 prom inh,Shn3 3UTR inh,MITF TRPM1 inh,PAX8 reporter
Cn1c(=NC(=O)CCl)sc2ccccc21,–,74,–,–,–,·
CO[C@@H]1CN(C)C(=O)c2cc(NC(=O)C3CCC3)ccc2OC[C@@H](C)NC[C@@H]1C,·,–,·,·,·,–
COCC#Cc1ccc2c(c1)O[C@H](CN(C)C(=O)CN(C)C)[C@H](C)CN([C@@H](C)CO)S2(=O)=O,·,–,·,·,·,·
C[C@H](CO)N1C[C@H](C)[C@@H](CN(C)Cc2ccncc2)OCCCC[C@H](C)Oc2ccc(N(C)C)cc2C1=O,·,–,·,·,·,–
Cc1noc(C)c1S(=O)(=O)Nc1ccc2c(c1)C(=O)N([C@H](C)CO)C[C@H](C)[C@H](CN(C)C(=O)Nc1ccc(C(F)(F)F)cc1)OCCCC[C@H](C)O2,·,–,·,·,·,68
COc1ccc(S(=O)(=O)Nc2ccc3c(c2)C(=O)N([C@@H](C)CO)C[C@@H](C)[C@@H](CN(C)Cc2ccc(C(=O)Nc4ccccc4N)cc2)O3)cc1,·,–,·,·,·,·
COc1ccc(NC(=O)N(C)C[C@@H]2Oc3ccc(NC(=O)C4CC4)cc3C(=O)N([C@@H](C)CO)C[C@@H]2C)cc1,·,–,·,·,·,–
CC(C)CC(N)c1csc(NC(=O)Nc2ccccc2Cc2ccccc2)n1 (stereo not given),–,–,85.6,–,·,–
COc1ccc(/C=C/c2nc3ccccc3c(=O)o2)cc1,–,71,–,–,–,84
Cc1coc2c1C(=O)C(=O)c1c-2ccc2c(C)cccc12,–,·,–,–,·,·
CS(=O)(=O)N1CC(=O)N2[C@H](CO)[C@H](c3ccc(C#CCC4CCCC4)cc3)[C@H]2C1,·,–,·,·,·,76.0
Cc1ccc(NC(=O)NC(=O)COc2ccc(Cl)cc2Cl)c(C)c1,–,–,–,–,–,117
C[C@@H]1CCCCO[C@H](CN(C)CC2CCCCC2)[C@H](C)CN([C@H](C)CO)C(=O)c2cc(NC(=O)Nc3ccc(C(F)(F)F)cc3)ccc2O1,·,75.3,·,·,·,–
Cc1noc(C)c1S(=O)(=O)Nc1ccc2c(c1)C(=O)N([C@H](C)CO)C[C@H](C)[C@@H](CN(C)C(=O)Nc1ccc(C(F)(F)F)cc1)OCCCC[C@H](C)O2,·,–,·,·,·,86
O=C(NCc1cc(F)cc(F)c1)[C@H]1[C@H](CO)[C@H]2Cn3c(cccc3=O)[C@@H]1N2C(=O)Cc1ccccn1,·,–,·,·,·,–
COc1cc(CN2C[C@@H]3N[C@H](C2)C3c2ccc(-c3ccccc3C)cc2)cc(OC)c1 (stereo not given in full),·,–,·,·,·,72.8!
CS(=O)(=O)N1CC2(C1)[C@@H](c1ccccc1)[C@H](CO)N2Cc1ccccn1,·,–,·,·,·,–
COc1ccc(-c2ccc(CN3C(C(C)C)C(=O)N(Cc4cn(CCC5OCCCO5)nn4)CCS3(=O)=O)cc2)cn1 (stereo not given),–,–,–,–,·,–
C[C@@H]1CN([C@H](C)CO)S(=O)(=O)c2ccc(Br)cc2O[C@@H]1CN(C)C(=O)C1CC1,·,–,·,·,·,–
C[C@@H]1CCCCO[C@H](CN(C)S(=O)(=O)c2cn(C)cn2)[C@H](C)CN([C@@H](C)CO)C(=O)c2cc(NC(=O)CCCCCC(=O)Nc3ccccc3N)ccc2O1,·,–,·,·,·,–
COCC(=O)O[C@]1(CCN(C)CCCc2nc3ccccc3[nH]2)CCc2cc(F)ccc2[C@@H]1C(C)C,–,–,90,–,–,–
O=C1/C(=C/c2cccs2)SC(=S)N1CC(=O)N1CCCCC1CCO (stereo not given),–,–,–,–,–,–
CCOC(=O)N1C(=O)[C@@](c2ccc(Cl)cc2)(C(C)C)N1C(=O)OCC,–,–,100,–,–,69
C[n+]1c(-c2ccccc2)cc2c(=Cc3ccc([N+](=O)[O-])cc3)c3ccccc3n21,–,–,–,–,–,74
C[C@@H]1CN([C@@H](C)CO)C(=O)c2cc(NC(=O)NC3CCCCC3)ccc2O[C@H]1CN(C)S(=O)(=O)c1ccc(Cl)cc1,·,–,·,·,·,–
SMILES,ABHD5 PLIN5 PPI,EWS-Fli inh,Peg3 prom inh,Shn3 3UTR inh,MITF TRPM1 inh,PAX8 reporter
CC(C)c1nc(SCc2c(F)cccc2Cl)c2c(=O)n(C)c(=O)n(C)c2n1,–,·,63,–,–,·
O=C(C[C@H]1CC[C@H](NC(=O)Nc2ccccc2F)[C@H](CO)O1)NCc1ccc(F)cc1,·,–,·,·,·,·
COc1ccc(-c2ccc3c(c2)[C@H]2[C@H](CCN2C(=O)Cc2cccnc2)[C@H](CO)N3C)cc1,·,–,·,·,·,86
CCOc1ccccc1-c1nc(CN2CCN(C(=O)c3ccco3)CC2)c(C)o1,–,–,–,–,–,–
O=C(NCCN1CCOCC1)c1ccc2c(c1)N(Cc1cccc(F)c1)C(=O)c1ccccc1S2,–,–,–,–,–,–
O=S(=O)(Nc1ccc(O)c(Sc2nc3ccccc3s2)c1)c1ccc(F)cc1,–,·,–,–,–,–
COc1cc(C(=O)Nc2ccc3nc(N4CCN(C)CC4)cc(C)c3c2)cc(OC)c1OC,–,–,–,–,·,–
Cc1sc(-n2c(C)cc(/C=C3\SC(=S)NC3=O)c2C)c(C#N)c1C,–,·,75,–,–,·
Cc1ccc(NC(=O)Cn2c(O)c(N=NC(=O)c3cc4ccccc4cc3O)c3ccccc32)cc1,–,–,96.6,–,–,–
Cc1cc(C(=O)Nc2cccc3c2O[C@H](CN(C)Cc2ccc(Oc4ccccc4)cc2)[C@@H](C)CN([C@H](C)CO)C3=O)n(C)n1,·,–,·,·,·,76
O=C(c1ccc(S(=O)(=O)Cc2ccccc2Cl)c([N+](=O)[O-])c1)N1CCN(c2ccccn2)CC1,–,–,–,–,74,–
COc1ccc(-c2ccc(C(=O)C3CC3)cc2)cc1,–,–,–,–,–,–
Cc1noc(C)c1S(=O)(=O)Nc1ccc2c(c1)C(=O)N([C@@H](C)CO)C[C@@H](C)[C@H](CN(C)Cc1ccc(Cl)c(Cl)c1)OCCCC[C@@H](C)O2,·,–,·,·,·,69
CC(C)(C)c1ccc(-c2cc(N)n[nH]2)cc1,–,63,–,–,95,–
CCCNC(=O)N[C@H]1C=C[C@H](CC(=O)NCCc2ccccc2)O[C@H]1CO,·,–,·,·,·,–
CCC(=O)N1CCCCN2[C@H](CO)[C@@H](c3ccc(C#Cc4ccccc4)cc3)[C@H]2C1,·,–,·,·,·,–
CCN1[C@H](C(=O)OC)[C@@H](CO)[C@@H]2Cn3c(ccc(-c4cccc(OC)c4)c3=O)[C@@H]21,·,–,·,·,·,–
C[C@@H]1CCCCO[C@H](CN(C)Cc2ccc(Cl)c(Cl)c2)[C@@H](C)CN([C@@H](C)CO)C(=O)c2cc(NS(=O)(=O)c3ccc(F)cc3)ccc2O1,·,–,·,·,·,–
C[C@@H]1CN([C@H](C)CO)C(=O)Cc2cc(NC(=O)C3CCCCC3)ccc2O[C@@H]1CN(C)C(=O)Nc1ccc2c(c1)OCO2,·,–,·,·,·,·
COc1ccc2c3c(n(C)c2c1)[C@@H](CO)N(C(=O)NC1CCCCC1)CC31CN(C)C1,·,–,·,·,·,–
FC(F)(F)c1cc(CCN2CCNC[C@@H]2Cc2ccccc2)cc(C(F)(F)F)c1,–,–,102,–,81,–
